Key:
Assay in all cases: DAPPL (digital affinity profiling via proximity ligation, sequencing); 10 mM Tris-HCl pH 7.5, 50 mM NaCl, 1 mM DTT, 4% glycerol, room temperature, 30 min; GST-TFs on glutathione beads, 16-mer random dsDNA library, 0.1% formaldehyde crosslink after washing; high values mean tight binding
[1] = biological target: T1, FLI1 (Homo sapiens, UniProt Q01543 1-452); conditions: protein: recombinant; tags: N-terminal GST; dsDNA, one strand shown
T1 sequence: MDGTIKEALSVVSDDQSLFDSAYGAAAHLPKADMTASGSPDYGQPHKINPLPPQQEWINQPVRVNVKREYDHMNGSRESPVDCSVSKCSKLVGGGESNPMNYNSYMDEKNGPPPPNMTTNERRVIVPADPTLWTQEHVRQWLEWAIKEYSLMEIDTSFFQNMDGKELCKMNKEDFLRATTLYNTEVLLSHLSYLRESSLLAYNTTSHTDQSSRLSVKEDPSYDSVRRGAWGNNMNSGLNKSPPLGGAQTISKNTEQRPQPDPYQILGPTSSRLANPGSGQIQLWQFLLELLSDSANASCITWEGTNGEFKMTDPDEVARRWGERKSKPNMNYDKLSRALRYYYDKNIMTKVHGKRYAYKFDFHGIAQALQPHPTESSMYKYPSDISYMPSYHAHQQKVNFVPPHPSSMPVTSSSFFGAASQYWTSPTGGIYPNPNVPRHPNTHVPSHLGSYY
In short: (§1)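 Yeast served to express human transcription factors as GST fusions, which were then captured on glutathione beads and labelled with DNA barcodes. Pooled with a tag-only sample, they were incubated with 200 nmole of a 16-mer random double-stranded DNA library for 30 min at room temperature in Tris/NaCl/DTT/glycerol buffer, washed, crosslinked with 0.1% formaldehyde, ligated by proximity, amplified by PCR and sequenced. Dividing each hexamer's read frequency for a factor by its frequency for the tag-only sample gives the binding signal.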

[2] = biological target: T2, GABPA (Homo sapiens, UniProt Q06546 1-454); conditions: protein: recombinant; tags: N-terminal GST; dsDNA, one strand shown
T2 sequence: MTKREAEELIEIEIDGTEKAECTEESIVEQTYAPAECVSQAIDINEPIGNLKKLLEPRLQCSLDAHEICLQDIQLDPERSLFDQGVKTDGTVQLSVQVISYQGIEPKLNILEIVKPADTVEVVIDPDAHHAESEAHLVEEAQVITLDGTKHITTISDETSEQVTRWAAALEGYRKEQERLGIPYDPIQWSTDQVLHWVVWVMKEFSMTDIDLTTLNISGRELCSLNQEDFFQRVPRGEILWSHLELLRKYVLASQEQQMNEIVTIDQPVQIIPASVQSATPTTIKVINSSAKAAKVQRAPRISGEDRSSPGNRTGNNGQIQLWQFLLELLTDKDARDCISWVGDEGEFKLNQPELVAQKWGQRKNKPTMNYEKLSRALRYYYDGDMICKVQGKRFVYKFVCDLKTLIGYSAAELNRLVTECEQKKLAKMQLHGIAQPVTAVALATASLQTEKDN
In short: as §1

[3] = biological target: T3, ERG (Homo sapiens, UniProt P11308 1-479); conditions: protein: recombinant; tags: N-terminal GST; dsDNA, one strand shown
T3 sequence: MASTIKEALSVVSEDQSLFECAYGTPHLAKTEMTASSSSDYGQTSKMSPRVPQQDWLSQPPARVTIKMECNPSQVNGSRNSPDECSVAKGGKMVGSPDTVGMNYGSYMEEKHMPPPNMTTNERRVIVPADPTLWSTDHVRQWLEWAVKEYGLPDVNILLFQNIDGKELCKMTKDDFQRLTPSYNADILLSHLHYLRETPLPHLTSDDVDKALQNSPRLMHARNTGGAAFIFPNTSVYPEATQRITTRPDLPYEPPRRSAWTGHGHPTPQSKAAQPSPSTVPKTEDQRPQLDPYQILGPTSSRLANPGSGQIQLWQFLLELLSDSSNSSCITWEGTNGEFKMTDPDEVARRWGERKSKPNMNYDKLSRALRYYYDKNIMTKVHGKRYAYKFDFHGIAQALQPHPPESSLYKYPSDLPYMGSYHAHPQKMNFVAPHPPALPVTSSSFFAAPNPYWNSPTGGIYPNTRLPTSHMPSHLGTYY
In short: as §1

[4] = biological target: ELF1 (Homo sapiens, UniProt P32519 1-619); conditions: protein: recombinant; tags: N-terminal GST; dsDNA, one strand shown
In short: as §1

[5] = biological target: T4, EHF (Homo sapiens, UniProt Q9NZC4 1-300); conditions: protein: recombinant; tags: N-terminal GST; dsDNA, one strand shown
T4 sequence: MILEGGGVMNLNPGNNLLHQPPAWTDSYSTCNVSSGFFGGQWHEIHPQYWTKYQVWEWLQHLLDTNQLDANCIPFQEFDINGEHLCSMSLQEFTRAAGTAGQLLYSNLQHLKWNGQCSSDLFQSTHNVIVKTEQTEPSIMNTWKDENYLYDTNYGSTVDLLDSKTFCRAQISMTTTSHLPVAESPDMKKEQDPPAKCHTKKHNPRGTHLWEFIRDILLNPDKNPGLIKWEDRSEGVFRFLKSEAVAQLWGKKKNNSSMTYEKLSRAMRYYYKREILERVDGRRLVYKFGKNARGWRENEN
In short: as §1

[6] = biological target: SPI1 (Homo sapiens, UniProt P17947 1-270); conditions: protein: recombinant; tags: N-terminal GST; dsDNA, one strand shown
In short: as §1

[7] = biological target: SPIB (Homo sapiens, UniProt Q01892 1-262); conditions: protein: recombinant; tags: N-terminal GST; dsDNA, one strand shown
In short: as §1

[8] = biological target: T5, FEV (Homo sapiens, UniProt Q99581 1-238); conditions: protein: recombinant; tags: N-terminal GST; dsDNA, one strand shown
T5 sequence: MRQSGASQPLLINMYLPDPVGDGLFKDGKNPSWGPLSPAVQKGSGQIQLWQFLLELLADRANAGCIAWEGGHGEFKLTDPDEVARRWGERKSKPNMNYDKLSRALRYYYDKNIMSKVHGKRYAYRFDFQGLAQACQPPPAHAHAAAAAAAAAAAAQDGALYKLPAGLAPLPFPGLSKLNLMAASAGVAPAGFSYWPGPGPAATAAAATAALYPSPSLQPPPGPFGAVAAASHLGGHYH
In short: as §1

[9] = biological target: ETV5 (Homo sapiens, UniProt P41161 1-510); conditions: protein: recombinant; tags: N-terminal GST; dsDNA, one strand shown
In short: as §1

[10] = biological target: HSF1 (Homo sapiens, UniProt Q00613 1-529); conditions: protein: recombinant; tags: N-terminal GST; chain copies: 3; dsDNA, one strand shown
In short: as §1

[11] = biological target: T6, SPIC (Homo sapiens, UniProt Q8N5J4 1-248); conditions: protein: recombinant; tags: N-terminal GST; dsDNA, one strand shown
T6 sequence: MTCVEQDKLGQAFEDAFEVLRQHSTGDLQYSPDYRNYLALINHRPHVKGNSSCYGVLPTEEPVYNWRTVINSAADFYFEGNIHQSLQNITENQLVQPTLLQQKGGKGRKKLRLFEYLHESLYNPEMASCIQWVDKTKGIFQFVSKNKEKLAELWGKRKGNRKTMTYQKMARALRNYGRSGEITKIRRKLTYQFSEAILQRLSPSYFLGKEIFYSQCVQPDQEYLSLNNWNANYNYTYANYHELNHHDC
In short: as §1

[12] = biological target: ELF4 (Homo sapiens, UniProt Q99607 1-663); conditions: protein: recombinant; tags: N-terminal GST; dsDNA, one strand shown
In short: as §1

[13] = biological target: T7, ELK4 (Homo sapiens, UniProt P28324-2 1-405); conditions: protein: recombinant; tags: N-terminal GST; dsDNA, one strand shown
T7 sequence: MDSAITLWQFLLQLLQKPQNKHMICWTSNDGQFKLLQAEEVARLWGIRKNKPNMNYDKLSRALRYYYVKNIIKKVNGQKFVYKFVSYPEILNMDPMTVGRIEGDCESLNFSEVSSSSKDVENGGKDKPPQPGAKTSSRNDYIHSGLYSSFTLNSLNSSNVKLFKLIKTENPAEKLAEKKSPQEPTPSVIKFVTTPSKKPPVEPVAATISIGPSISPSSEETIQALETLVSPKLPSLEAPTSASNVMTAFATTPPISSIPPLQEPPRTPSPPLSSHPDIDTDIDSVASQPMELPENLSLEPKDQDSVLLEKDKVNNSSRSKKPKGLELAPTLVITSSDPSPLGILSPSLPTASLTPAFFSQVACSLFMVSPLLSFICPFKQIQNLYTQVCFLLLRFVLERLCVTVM
In short: as §1

[14] = biological target: T8, ETV2 (Homo sapiens, UniProt O00321 1-342); conditions: protein: recombinant; tags: N-terminal GST; dsDNA, one strand shown
T8 sequence: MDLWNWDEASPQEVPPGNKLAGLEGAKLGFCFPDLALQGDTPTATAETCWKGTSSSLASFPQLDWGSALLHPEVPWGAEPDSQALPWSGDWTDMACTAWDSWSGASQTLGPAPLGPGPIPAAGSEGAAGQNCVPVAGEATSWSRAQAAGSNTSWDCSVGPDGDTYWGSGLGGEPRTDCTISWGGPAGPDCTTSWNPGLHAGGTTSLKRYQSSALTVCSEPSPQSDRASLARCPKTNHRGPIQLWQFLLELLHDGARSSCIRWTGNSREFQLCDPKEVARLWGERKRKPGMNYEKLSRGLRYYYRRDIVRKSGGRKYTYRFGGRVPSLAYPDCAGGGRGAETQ
In short: as §1

[15] = biological target: T9, ELF3 (Homo sapiens, UniProt P78545 1-371); conditions: protein: recombinant; tags: N-terminal GST; dsDNA, one strand shown
T9 sequence: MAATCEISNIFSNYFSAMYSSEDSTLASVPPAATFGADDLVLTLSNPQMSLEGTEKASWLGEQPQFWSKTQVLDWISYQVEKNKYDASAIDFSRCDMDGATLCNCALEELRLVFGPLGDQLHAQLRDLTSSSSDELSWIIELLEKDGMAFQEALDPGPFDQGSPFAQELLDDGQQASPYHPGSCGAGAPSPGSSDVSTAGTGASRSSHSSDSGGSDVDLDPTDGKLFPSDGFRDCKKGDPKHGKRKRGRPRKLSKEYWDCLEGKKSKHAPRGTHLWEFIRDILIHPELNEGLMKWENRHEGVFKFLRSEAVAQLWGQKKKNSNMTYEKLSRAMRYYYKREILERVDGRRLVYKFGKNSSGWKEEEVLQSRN
In short: as §1

[16] = biological target: CRX (Homo sapiens, UniProt O43186 1-299); conditions: protein: recombinant; tags: N-terminal GST; dsDNA, one strand shown
In short: as §1

[17] = biological target: ETV1 (Homo sapiens, UniProt P50549 1-477); conditions: protein: recombinant; tags: N-terminal GST; dsDNA, one strand shown
In short: as §1

HSF1, sequence (Q00613 whole entry): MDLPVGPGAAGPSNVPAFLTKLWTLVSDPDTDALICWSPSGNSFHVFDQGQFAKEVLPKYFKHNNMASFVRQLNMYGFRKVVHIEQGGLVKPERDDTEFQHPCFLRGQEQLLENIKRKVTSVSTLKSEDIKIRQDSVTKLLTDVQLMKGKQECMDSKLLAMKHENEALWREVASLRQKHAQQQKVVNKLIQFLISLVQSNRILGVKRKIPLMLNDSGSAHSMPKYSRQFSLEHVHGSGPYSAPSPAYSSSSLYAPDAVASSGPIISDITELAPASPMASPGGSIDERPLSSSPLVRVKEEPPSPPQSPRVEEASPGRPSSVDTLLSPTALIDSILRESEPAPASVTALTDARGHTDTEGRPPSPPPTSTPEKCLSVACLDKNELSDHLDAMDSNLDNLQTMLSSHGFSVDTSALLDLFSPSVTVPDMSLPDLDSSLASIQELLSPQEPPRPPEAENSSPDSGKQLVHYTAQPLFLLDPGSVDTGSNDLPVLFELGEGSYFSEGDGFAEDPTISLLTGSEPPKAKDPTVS
ETV1, sequence (P50549 whole entry): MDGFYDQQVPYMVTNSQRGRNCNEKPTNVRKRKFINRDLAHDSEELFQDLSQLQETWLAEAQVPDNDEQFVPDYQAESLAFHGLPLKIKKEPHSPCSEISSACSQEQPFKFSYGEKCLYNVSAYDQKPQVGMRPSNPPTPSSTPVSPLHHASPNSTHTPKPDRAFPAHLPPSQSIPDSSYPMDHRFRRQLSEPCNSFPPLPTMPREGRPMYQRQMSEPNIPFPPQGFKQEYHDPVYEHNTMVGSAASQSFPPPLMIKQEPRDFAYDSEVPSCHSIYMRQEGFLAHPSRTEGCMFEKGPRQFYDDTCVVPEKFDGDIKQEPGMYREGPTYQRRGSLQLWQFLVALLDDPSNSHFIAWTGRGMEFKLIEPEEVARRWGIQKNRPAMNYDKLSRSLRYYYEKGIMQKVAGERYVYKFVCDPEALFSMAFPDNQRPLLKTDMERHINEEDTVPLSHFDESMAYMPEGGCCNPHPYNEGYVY
ELF1, sequence (P32519 whole entry): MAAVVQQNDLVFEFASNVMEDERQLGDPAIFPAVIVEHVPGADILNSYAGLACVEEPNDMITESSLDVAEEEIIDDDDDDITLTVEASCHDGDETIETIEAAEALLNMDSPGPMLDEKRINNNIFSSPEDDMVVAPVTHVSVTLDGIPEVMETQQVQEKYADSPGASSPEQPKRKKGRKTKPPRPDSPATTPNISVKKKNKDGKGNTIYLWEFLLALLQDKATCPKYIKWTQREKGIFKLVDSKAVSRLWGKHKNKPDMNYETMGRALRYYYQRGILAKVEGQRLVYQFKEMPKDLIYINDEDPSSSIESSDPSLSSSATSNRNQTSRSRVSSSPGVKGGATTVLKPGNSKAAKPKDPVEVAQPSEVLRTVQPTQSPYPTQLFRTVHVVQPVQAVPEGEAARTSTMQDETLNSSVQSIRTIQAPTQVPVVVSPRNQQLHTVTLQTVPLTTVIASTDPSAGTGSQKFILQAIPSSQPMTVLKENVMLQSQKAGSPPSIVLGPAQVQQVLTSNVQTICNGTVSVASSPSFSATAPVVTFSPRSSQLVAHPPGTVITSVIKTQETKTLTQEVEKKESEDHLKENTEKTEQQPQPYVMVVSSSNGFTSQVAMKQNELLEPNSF
SPIB, sequence (Q01892 whole entry): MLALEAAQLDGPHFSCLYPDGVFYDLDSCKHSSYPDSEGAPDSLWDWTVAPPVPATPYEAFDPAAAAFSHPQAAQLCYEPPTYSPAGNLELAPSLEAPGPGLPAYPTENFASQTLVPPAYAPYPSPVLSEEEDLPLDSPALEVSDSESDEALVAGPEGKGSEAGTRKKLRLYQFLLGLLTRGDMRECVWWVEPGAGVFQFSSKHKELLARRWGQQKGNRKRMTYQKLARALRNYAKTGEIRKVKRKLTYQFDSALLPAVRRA
ELF4, sequence (Q99607 whole entry): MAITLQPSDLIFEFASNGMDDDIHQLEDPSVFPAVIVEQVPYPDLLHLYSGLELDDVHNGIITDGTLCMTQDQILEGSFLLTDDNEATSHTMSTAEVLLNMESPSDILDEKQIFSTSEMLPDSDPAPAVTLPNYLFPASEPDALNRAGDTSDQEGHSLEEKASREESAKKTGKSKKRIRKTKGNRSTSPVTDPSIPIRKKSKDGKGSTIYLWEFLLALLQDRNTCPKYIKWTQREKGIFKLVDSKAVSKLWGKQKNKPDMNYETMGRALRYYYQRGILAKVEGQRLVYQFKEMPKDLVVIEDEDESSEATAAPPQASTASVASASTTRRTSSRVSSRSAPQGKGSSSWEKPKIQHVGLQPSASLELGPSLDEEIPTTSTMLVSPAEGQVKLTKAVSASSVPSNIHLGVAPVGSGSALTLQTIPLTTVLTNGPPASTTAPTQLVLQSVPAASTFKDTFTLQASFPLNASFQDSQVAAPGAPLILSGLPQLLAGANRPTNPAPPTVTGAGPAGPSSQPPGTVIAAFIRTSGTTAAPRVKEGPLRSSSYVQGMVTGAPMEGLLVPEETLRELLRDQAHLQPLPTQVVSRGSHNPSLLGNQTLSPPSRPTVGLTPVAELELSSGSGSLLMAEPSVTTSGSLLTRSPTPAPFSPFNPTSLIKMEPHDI
ETV5, sequence (P41161 whole entry): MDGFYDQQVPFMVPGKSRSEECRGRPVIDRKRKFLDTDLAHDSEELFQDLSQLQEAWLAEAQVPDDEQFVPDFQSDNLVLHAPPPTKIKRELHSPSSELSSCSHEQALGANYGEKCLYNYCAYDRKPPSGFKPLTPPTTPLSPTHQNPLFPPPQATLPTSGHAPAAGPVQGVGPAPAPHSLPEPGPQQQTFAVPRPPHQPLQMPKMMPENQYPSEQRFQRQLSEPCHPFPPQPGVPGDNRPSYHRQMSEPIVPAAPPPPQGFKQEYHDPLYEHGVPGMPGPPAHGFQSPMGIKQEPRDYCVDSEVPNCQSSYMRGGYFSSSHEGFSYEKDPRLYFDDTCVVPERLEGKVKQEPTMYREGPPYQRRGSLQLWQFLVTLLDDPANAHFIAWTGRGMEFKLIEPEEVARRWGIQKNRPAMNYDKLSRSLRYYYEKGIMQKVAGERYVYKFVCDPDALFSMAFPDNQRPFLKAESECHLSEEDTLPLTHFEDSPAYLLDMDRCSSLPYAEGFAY
CRX, sequence (O43186 whole entry): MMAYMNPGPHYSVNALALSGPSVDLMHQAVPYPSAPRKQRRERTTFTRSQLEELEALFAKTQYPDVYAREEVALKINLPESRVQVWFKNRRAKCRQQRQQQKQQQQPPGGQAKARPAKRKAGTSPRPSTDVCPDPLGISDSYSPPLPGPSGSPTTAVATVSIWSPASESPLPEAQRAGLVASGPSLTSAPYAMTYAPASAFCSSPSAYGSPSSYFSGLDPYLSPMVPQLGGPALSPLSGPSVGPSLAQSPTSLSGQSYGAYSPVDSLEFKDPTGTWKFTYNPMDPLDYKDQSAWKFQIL

## TTTGAG
[1]
  binding signal: 1.13 fold enrichment (6-mer frequency, TF over GST control)
[2]
  binding signal: 1.28 fold enrichment (6-mer frequency, TF over GST control)
[3]
  binding signal: 1.05 fold enrichment (6-mer frequency, TF over GST control)
[4]
  binding signal: 1.13 fold enrichment (6-mer frequency, TF over GST control)
[5]
  binding signal: 1.09 fold enrichment (6-mer frequency, TF over GST control)
[6]
  binding signal: 1.16 fold enrichment (6-mer frequency, TF over GST control)
[7]
  binding signal: 1.12 fold enrichment (6-mer frequency, TF over GST control)
[8]
  binding signal: 1.03 fold enrichment (6-mer frequency, TF over GST control)
[9]
  binding signal: 1.02 fold enrichment (6-mer frequency, TF over GST control)
[10]
  binding signal: 1.1 fold enrichment (6-mer frequency, TF over GST control)
[11]
  binding signal: 1.36 fold enrichment (6-mer frequency, TF over GST control)
[12]
  binding signal: 1.02 fold enrichment (6-mer frequency, TF over GST control)
[13]
  binding signal: 1.23 fold enrichment (6-mer frequency, TF over GST control)
[14]
  binding signal: 1.04 fold enrichment (6-mer frequency, TF over GST control)
[15]
  binding signal: 1.08 fold enrichment (6-mer frequency, TF over GST control)
[16]
  binding signal: 1.23 fold enrichment (6-mer frequency, TF over GST control)
[17]
  binding signal: 1.14 fold enrichment (6-mer frequency, TF over GST control)

Reference: article PMC7862700, “An all-to-all approach to the identification of sequence-specific readers for epigenetic DNA modifications on cytosine”
